Beta2AR agonist: agonists of human beta-2 adrenergic receptor inducing internalization | Am2.2-beta2AR cells, FAP receptor internalization, flow cytometry | 340,000 tested, 0.43% active | response, % (no concentration beside the values);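 active means response above a set limit, near 3 SD of response in nonfluorescent compounds, cut at about 42% in these data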
NTR1 agonist: NTR1 (human) agonism | P30989 | NTR1-U2OS beta-arrestin-GFP spot imaging, agonist mode | activation, % at 20 µM | 330,000 tested, 0.17% active | AID 493036;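 active means activation at or above 40% of the spot to cytoplasm intensity ratio, with at least 20 cells analyzed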
Target sequence (P30989 whole entry, looked up): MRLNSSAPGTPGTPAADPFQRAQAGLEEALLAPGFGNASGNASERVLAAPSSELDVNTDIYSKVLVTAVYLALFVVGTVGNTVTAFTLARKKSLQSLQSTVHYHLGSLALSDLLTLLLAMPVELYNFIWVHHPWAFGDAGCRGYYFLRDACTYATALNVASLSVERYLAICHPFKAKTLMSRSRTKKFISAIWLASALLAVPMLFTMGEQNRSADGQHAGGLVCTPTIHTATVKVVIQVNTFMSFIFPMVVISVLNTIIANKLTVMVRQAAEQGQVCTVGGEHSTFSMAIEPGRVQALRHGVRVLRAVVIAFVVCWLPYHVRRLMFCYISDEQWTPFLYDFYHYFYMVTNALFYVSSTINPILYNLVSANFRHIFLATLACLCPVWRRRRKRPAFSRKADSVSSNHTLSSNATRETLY
Bfl-1 A1 inh: inhibitors of the anti-apoptotic protein A1, read as caspase activation. MEF A1-2A-BIM cells, Caspase-Glo 3/7 luminescence, 3 h; percent of clofoctol response, vehicle zero. caspase activation, % (test concentration not listed). 330,000 tested, 0.066% active. AID 2462;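 active means over half of replicate activation scores above 10%, or exactly half above 10 with the replicate mean above 10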
NOD2-RIPK2 inh: NOD2-RIPK2 protein interaction inhibition. CHO BLA complementation NOD2-RIPK2, CCF4 ratio. inhibition, % at 4.98 µM. 360,000 tested, 0.38% active; in the data active means inhibition above about 21%
TLR4-MyD88 BLA: blocks binding of human TLR4 to MyD88. O00206+Q99836. HeLa CL3-4 TLR4/MyD88 BLA complementation, FRET ratio. inhibition, % at 8.4 µM. 200,000 tested, 0.18% active. AID 861; in the data active means inhibition above about 25%
TLR9-MyD88 inh: TLR9-MyD88 interaction inhibition; CHO BLA complementation TLR9-MyD88, CCF4 FRET ratio; inhibition, % at 4.98 µM; 340,000 tested, 0.21% active;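 active means inhibition above the mean over all tested compounds plus 3 SD, cut at about 21% in these data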
Hits are given with their value; 0 = inactive; - = no result shown. Shown are actives, neighbours in structure and some others; about 0.97% of the full set was active somewhere.

SMILES	Beta2AR agonist	NTR1 agonist	Bfl-1 A1 inh	NOD2-RIPK2 inh	TLR4-MyD88 BLA	TLR9-MyD88 inh
NS(=O)(=O)c1ccc(CCNC(=O)CSc2nc3ccsc3c(=O)n2C2CC2)cc1	0	0	0	0	0	0
CCOC(=O)c1c(C)oc2c1c(CN1CCN(C(=O)OCC)CC1)c(O)c1ccccc12	0	0	20	0	0	0
CCCCCCCCCCn1c2c(c(=N)c3c1CCC3)CCC2	0	42	0	0	0	0
CCCCN(CCCC)C(=O)CSc1nnc(-c2cc(OC)c(OC)c(OC)c2)o1	0	0	0	0	0	0
COC(=O)c1sc2ccccc2c1NC(=O)c1ccc(S(=O)(=O)N2CC(C)CC(C)C2)cc1 (stereo not given)	0	0	0	0	0	0
Cc1nc(CCN2C(=O)c3ccccc3C2=O)cs1	0	0	0	0	0	0
COc1ccc(C(=O)COc2ccc3ccc(=O)oc3c2)c(OC)c1	51	0	0	0	-	0
Cc1cc(C)c2nc(NNC(=O)c3ccc(S(=O)(=O)N4CC(C)CC(C)C4)cc3)sc2c1 (stereo not given)	43	0	0	0	0	0
CSc1ccc(Cn2nnc(C(=O)NCCc3ccc(Cl)cc3)c2N)cc1	0	0	0	0	-	0
Cc1cc(F)ccc1NC(=O)c1ccc(NS(=O)(=O)c2cc(C(C)(C)C)ccc2C)cc1	0	0	0	0	0	0
Cc1ccc(S(=O)(=O)O/N=C2\CCCc3ccccc32)cc1	0	0	0	0	0	0
COc1ccc(/C=C/c2ccc3c(Br)ccc(O)c3n2)cc1	0	0	0	0	-	0
Cc1cc(C(=O)c2ccc(C(C)(C)C)cc2)c(NC(=O)CCl)s1	96.0	0	0	0	0	0
O=[N+]([O-])c1ccc(Nc2ccccc2)c2nonc12	0	0	0	0	-	0
COc1ccc2cc(C)c3nnc(SCC(=O)Nc4nc(-c5ccc(F)cc5)cs4)n3c2c1	0	0	16	0	0	0
CCOc1ccc(/C=C2\SC(=S)N(N3C(=O)C4CC4C3=O)C2=O)cc1 (stereo not given)	84	0	0	0	0	0
O=C(c1ccc2c(c1)[nH]c(=S)n1c3ccccc3nc21)N1CCN(c2ncccn2)CC1	62.2	0	0	0	0	0
O=C1/C(=C/c2ccco2)Oc2c1ccc(O)c2CN1CCCCC1	0	0	0	0	0	0
Cc1c(C)c(C)c(C(=O)CCc2cccc(NC(=O)CCC(=O)O)c2)c(C)c1C	0	0	11	0	-	0
COc1ccc(OCC#CCN2CC(C)OC(C)C2)cc1 (stereo not given)	0	0	0	0	0	0
CS(=O)(=O)c1ccc(SCC(=O)NC2CCS(=O)(=O)C2)c([N+](=O)[O-])c1 (stereo not given)	0	0	0	0	0	0
COc1ccc(C(C[N+](=O)[O-])C2(c3ccc(OC)c(OC)c3)C(=O)c3ccccc3C2=O)cc1 (stereo not given)	50.6	-	0	81.5	0	0
Cc1ccc(CNC(=O)CNS(=O)(=O)c2ccc(Br)s2)cc1	0	0	0	0	-	0
CCCCCCSc1cc(-c2nc3cc(C)ccn3c2NCCCC)ccc1OC	0	0	0	0	-	0
CCOC(=O)c1csc(N/N=C2\CCCc3ccccc32)n1	0	42.4	0	0	-	0
SMILES	Beta2AR agonist	NTR1 agonist	Bfl-1 A1 inh	NOD2-RIPK2 inh	TLR4-MyD88 BLA	TLR9-MyD88 inh
CN=c1scc(-c2cccs2)n1/N=C/c1ccc(O)c(O)c1O	106	0	0	0	0	0
Cc1ccc(C)c(NC(=S)NNC(=O)c2csc3c2CCC(C)C3)c1 (stereo not given)	0	0	0	0	0	0
COc1cc(C(=O)N2CCC(NC(=O)C(Cc3ccccc3)NC(C)=O)CC2)cc(OC)c1OC (stereo not given)	0	0	0	0	0	0
COc1ccc2[nH]c3c4c(ccc3c2c1)C(=O)C=CC4=O	61	0	-	0	-	0
COc1ccc(NC2=C(NCCO)C(=O)c3ccccc3C2=O)cc1	66.3	0	0	0	0	0
Cc1ccc(S(=O)(=O)NC2=C(N3CCN(Cc4ccccc4)CC3)C(=O)c3ccccc3C2=O)cc1	53	0	0	0	0	0
O=C(c1ccccc1)C1CC=CCC1C(=O)c1ccccc1 (stereo not given)	44	-	-	0	-	0
COc1ccc(/C=C/C(=O)c2ccccc2)c(OC)c1	0	0	0	0	0	0
CC(C)COc1cccc(-c2cc(C(=O)N/N=C/c3ccncc3)c3ccccc3n2)c1	50.7	0	0	0	-	0
CCOC(=O)c1csc(N/N=C2\CCc3ccccc32)n1	0	0	0	0	-	0
CCOc1ccccc1OCCC(=O)N1CCN(S(=O)(=O)c2ccccc2[N+](=O)[O-])CC1	0	0	21	0	-	0
COC(=O)CCSc1cc(NCCOC(C)=O)c([N+](=O)[O-])c2nonc12	62	0	0	0	0	0
CCOC(=O)/C=C/C(=O)OCC(=O)Nc1cccc(Br)c1	42.7	0	0	0	0	0
O=C(c1ccc(Cl)c(Cl)c1)c1cc(-c2ccccn2)c(N2CCOCC2)s1	0	0	0	24	0	0
CCOc1ccccc1N=C1SC(CC(=O)Nc2ccc(OC)cc2OC)C(=O)N1CCC1=CCCCC1 (stereo not given)	67	0	0	0	0	0
COc1ccc(-c2nn(-c3ccccc3)cc2/C=C/C(=O)OCC(=O)Nc2ccc(C#N)cc2)cc1	55	0	0	0	0	0
Cc1cc(C)c2c(=N)c3ccccc3n(CCCCCCCCn3c4ccccc4c(=N)c4c(C)cc(C)nc43)c2n1	63	-	-	0	-	0
C/C=C(\C)C(=O)OC1[C@H](OC(C)=O)C2(CO)C(CC1(C)C)C1=CCC3C4(C)CCC(O[C@@H]5O[C@H](C(=O)O)[C@@H](O[C@@H]6O[C@H](CO)[C@@H](O)[C@H](O)[C@H]6O)[C@H](O)[C@H]5O[C@H]5O[C@H](CO)[C@@H](O)[C@H](O)[C@H]5O)[C@](C)(CO)C4CCC3(C)[C@]1(C)C[C@H]2O (stereo not given in full)	61	-	-	30	-	58
CCOC(=O)c1c(O)c(O)c(C(=O)OCC)n1-c1ccccc1	0	0	0	0	-	0
COc1ccc(-c2csc(NC(=O)CSc3nnc(Nc4ccccc4C)s3)n2)cc1	0	0	0	0	0	0
CC1=C(C)/C(=N\OS(=O)(=O)c2ccccc2)C=CC1=O	0	0	0	76	0	0
COc1ccc(CNC[C@@H](CCCCN(C)Cc2ccc(OC)cc2)N2C[C@H](c3ccccc3)N(CCc3ccc(Cl)c(Cl)c3)C(=O)C2=O)cc1	102.2	0	0	28.8	0	0
O=C(N[C@@H](Cc1ccccc1)C(=O)CCl)OCc1ccccc1	47	0	0	0	-	0
Cn1c(=O)cc(SCC(=O)Nc2cccnc2)c2ccccc21	0	0	0	0	0	0

Source: PubChem (several laboratories)
